Our source for the composite z-score and z-score values is PubChem BioAssay.

For experiment [1], the system named is XIP peptide (Xip251-270) binding. Briefly: XIP fragment 251-270 binding compounds – biochemical, small-molecule microarray, fluorescence 635/667 nm, 0.1 µg/mL protein, primary screen (AID 1182). As to conditions: fluorescent protein binding, 635 nm, higher = more signal, called active from +8 up or from −8 down.
The test system of another experiment is XIP peptide (Xip251-270). In words: compounds binding XIP fragment 251-270 – biochemical, small-molecule microarray, fluorescence 635/667 nm, 0.5 µg/mL protein, primary screen (AID 1183). The following applies: fluorescence 635 nm, higher = more signal.
A short description of experiment [2]: blood-stage malaria parasite viability loss – strain 3D7, DAPI fluorescence, 100 nL, primary screen (AID 1184).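 Further: parasites grown inside human red blood cells in medium with human serum.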 As to conditions: P. falciparum 3D7 growth, 3 d, higher = more signal.
For experiment [3], the target named is Homeobox protein Hox-A13 (Mus musculus) (UniProt Q62424). Briefly: disruptors of Hoxa13 oligonucleotide interaction – biochemical, fluorescence polarization, labeled oligonucleotide, primary screen (AID 1185). The following applies: Hoxa13:DNA binding, 15 min, higher = more signal, called active from +8 up or from −8 down. (In general: Fluorescence polarisation rises when a labelled molecule tumbles more slowly, as on binding a larger partner.)
Sequence of Homeobox protein Hox-A13 (Mus musculus) (Q62424 whole entry, looked up): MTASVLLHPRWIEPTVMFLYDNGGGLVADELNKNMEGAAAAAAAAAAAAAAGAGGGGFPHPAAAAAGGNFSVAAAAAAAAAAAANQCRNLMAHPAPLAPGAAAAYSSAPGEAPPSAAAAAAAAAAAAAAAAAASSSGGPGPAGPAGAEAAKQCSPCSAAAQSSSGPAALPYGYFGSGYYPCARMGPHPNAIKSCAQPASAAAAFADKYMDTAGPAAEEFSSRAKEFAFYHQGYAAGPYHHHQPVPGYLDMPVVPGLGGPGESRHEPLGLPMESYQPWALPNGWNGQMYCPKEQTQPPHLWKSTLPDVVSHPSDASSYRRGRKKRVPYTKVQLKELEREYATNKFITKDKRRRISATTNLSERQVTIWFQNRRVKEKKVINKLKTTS

The nature of experiment [4]: blockers of DNA damage checkpoint Chk1 activation – imaging, HeLa, hydroxyurea, phospho-Chk1 antibody, percent positive cells, primary screen (AID 1186). The following applies: hydroxyurea-induced phospho-Chk1 immunofluorescence imaging, higher = more signal.
A short description of experiment [5]: blockers of DNA damage checkpoint Chk1 activation – imaging, HeLa, hydroxyurea, phospho-Chk1 nuclear intensity, primary screen (AID 1187). The following applies: hydroxyurea-induced phospho-Chk1 immunofluorescence imaging, higher = more signal.

Calls of active or inactive are those of the source. Unless noted, how the calls were made is not given here.

For `CC(=O)NCCCC[C@@H]1NC(=O)[C@H]2C[C@@H](C(=O)NCCCCCNC(=O)CS)[C@@H](c3cccc(OCCO)c3)N2C1=O`, the results for the composite z-score (in experiment [1]; in the experiment with XIP peptide (Xip251-270)) were 4.01 (inactive) and 0.854, respectively. In addition, the z-score in experiment [2] is -0.559; in experiment [3], -3.69 (inactive); in experiment [4] it was 0.276 (inactive); in experiment [5], 0.591 (inactive).
In the case of `Cc1nc2cc(Br)ccc2c(=O)n1Cc1cccc(O)c1`, the composite z-score in experiment [1] was 0.651 (inactive); with XIP peptide (Xip251-270), 0.529. The z-score is -0.563 in experiment [2], 0.464 (inactive) in experiment [3], 0.18 (inactive) in experiment [4] and 0.257 (inactive) in experiment [5].
Regarding `COc1ccc(C(=O)Nc2cccc(CN3C(=O)[C@]4(O[C@H](CCn5cc([C@H](O)c6ccccc6)nn5)[C@@H]([Si](C)(C)c5ccc(OC)cc5)[C@@H]4C)c4ccccc43)c2)cc1`, the composite z-score in experiment [1] was 0.0632 (inactive); in the experiment with XIP peptide (Xip251-270), 0.497. For the same compound, the z-score in experiment [2] was -2.76; in experiment [3] it was 2 (inactive); in experiment [4], -0.161 (inactive); in experiment [5], -0.0692 (inactive).
With `[N-]=[N+]=Nc1ccccc1C[C@]1(C(=O)O)N=C(c2ccc(OCCCO)cc2)O[C@H]1c1ccccc1`, the composite z-score was 0.471 (inactive) in experiment [1] and 0.641 in the experiment on XIP peptide (Xip251-270). The z-score in experiment [2] was 0.283; in experiment [3] it was -5.34 (inactive); in experiment [4], 0.496 (inactive); in experiment [5], 0.558 (inactive).
`C[C@@]12COC[C@]13C=C(Br)[C@H](C2)[C@@]1(CO1)C3=O`: the composite z-score was 0.0387 (inactive) in experiment [1] and -0.192 in the experiment with XIP peptide (Xip251-270). Moreover, the z-score in experiment [2] was 1.88; in experiment [3], -0.703 (inactive); in experiment [4], -0.0927 (inactive); in experiment [5], 0.12 (inactive).
Consider `CCN(CC)c1ccc(N2CC=CC34O[C@@H]5C=CCCOC(=O)C5[C@H]3C(=O)N(CCO)[C@@H]4C2=O)cc1` (some centres not stated), for which the figures for the composite z-score (in experiment [1]; in the experiment with XIP peptide (Xip251-270)) were -0.828 (inactive) and -0.72, respectively. For the same compound, the z-score in experiment [2] was 0.0497; in experiment [3], -5.85 (inactive); in experiment [4], -0.516 (inactive); in experiment [5] it was -0.584 (inactive).
Consider `C=C(CCCC)C(=O)CC[C@@H](OC(=O)c1cccnc1)c1ccc(OCCO)cc1`, for which the composite z-score in experiment [1] is 0.408 (inactive); in the experiment with XIP peptide (Xip251-270), 0.713. For the same compound, the z-score is -2.28 in experiment [2], -3.82 (inactive) in experiment [3], 1.27 (inactive) in experiment [4] and 1.21 (inactive) in experiment [5].
For `CC(=O)n1cc(C(O)C2C=CC3C(=O)N(c4ccccc4)C(=O)C3N2Nc2ccc(C(C)C)cc2)c2ccccc21` (configuration not stated), the composite z-score in experiment [1] is 0.18 (inactive); in the experiment on XIP peptide (Xip251-270) it was 0.755. The z-score in experiment [2] was -0.15; in experiment [3], -2.7 (inactive); in experiment [4], 0.417 (inactive); in experiment [5], 0.2 (inactive).
For `COC(=O)[C@@]1(Cc2ccc(F)cc2)[C@H]2c3cc(C(=O)N4CCCC4)n(C)c3C[C@H]2CN1C(=O)c1ccccc1`, the composite z-score is 0.125 (inactive) in experiment [1] and 0.664 with XIP peptide (Xip251-270). Besides, the z-score in experiment [2] is -0.37; in experiment [3] it was -6.1 (inactive); in experiment [4], -0.0152 (inactive); in experiment [5], 0.504 (inactive).
On to `COCCOC(=O)N1C(=O)[C@@]2(c3cc(C#CCNC(N)=O)ccc31)[C@H](c1ccc(O)cc1)N1[C@H](c3ccccc3)[C@H](c3ccccc3)OC(=O)[C@H]1[C@@H]2C(N)=O`, for which the composite z-score is -0.256 (inactive) in experiment [1] and 0.124 with XIP peptide (Xip251-270). Besides, the z-score was 0.228 in experiment [2], -0.531 (inactive) in experiment [3], -0.0933 (inactive) in experiment [4] and -0.0072 (inactive) in experiment [5].
With `O=C1C[C@@](C(=O)NCc2ccccc2)(c2ccc([N+](=O)[O-])cc2)[C@@H](c2ccc(CO)cc2I)N1CC12CC3CC(CC(C3)C1)C2`, the composite z-score in experiment [1] was 0.239 (inactive); with XIP peptide (Xip251-270), 0.692. Also, the z-score was -1.48 in experiment [2], -2.19 (inactive) in experiment [3], -0.114 (inactive) in experiment [4] and -0.147 (inactive) in experiment [5].
As for `C=CCC(OC(C)=O)[C@@H]1[C@@H](N(Cc2ccc(-c3ccccc3)cc2)C(=O)c2ccc(C)cc2)c2cc(OCCCO)ccc2N1C(=O)Cc1ccc2ccccc2c1` (some centres not stated), the composite z-score is 0.254 (inactive) in experiment [1] and 0.0529 with XIP peptide (Xip251-270). For the same compound, the z-score in experiment [2] is -0.481; in experiment [3], -1.28 (inactive); in experiment [4] it was -0.816 (inactive); in experiment [5], -0.488 (inactive).
As to `C=C(/C(=C/C[C@@H](OC(=O)c1ccncc1)c1cccc(OCCO)c1)c1cnc2ccccc2c1)C(C)C`, the composite z-score in experiment [1] was 0.601 (inactive); with XIP peptide (Xip251-270), 0.602. Also, the z-score in experiment [2] was -2.88; in experiment [3], -4.48 (inactive); in experiment [4], 0.242 (inactive); in experiment [5], 0.258 (inactive).
For the compound `COc1cccc(/C=C(\C#N)C(=O)Nc2c(C)n(C)n(-c3ccccc3)c2=O)c1`, the results for the composite z-score (in experiment [1]; in the experiment with XIP peptide (Xip251-270)) were 0.0887 (inactive) and 0.438, respectively. Further, the z-score is 0.393 in experiment [2], -0.75 (inactive) in experiment [3], -0.252 (inactive) in experiment [4] and -0.13 (inactive) in experiment [5].
Regarding `CC(C)C[C@@H]1NC(=O)CNC(=O)[C@@]23C(=O)N[C@@H](Cc4ccccc4)C2[C@H](C)[C@@]2(C)O[C@H]2C3/C=C/C/C=C\CNC1=O` (some centres not stated), the composite z-score in experiment [1] was 0.408 (inactive); in the experiment on XIP peptide (Xip251-270), 0.767. In addition, the z-score in experiment [2] was 0.0276; in experiment [3], -6.42 (inactive); in experiment [4], -0.284 (inactive); in experiment [5] it was 0.0034 (inactive).
For `C=CCNC(=O)[C@H]1[C@@H]2C(=O)O[C@@H](c3ccccc3)[C@@H](c3ccccc3)N2[C@@H](c2ccc(OCCO)cc2)[C@]12C(=O)N(C(=O)OCCOC)c1ccc(C#Cc3ccc(OC)cc3)cc12`, the composite z-score in experiment [1] is 0.0294 (inactive); in the experiment on XIP peptide (Xip251-270), 0.719. The z-score in experiment [2] is -2.38; in experiment [3], 4.25 (inactive); in experiment [4], -0.499 (inactive); in experiment [5], -0.744 (inactive).
Take `CN1C(=O)C2C(C1=O)C1C=C(CCCO)C2C(C2CC2)N1Cc1cc2c(cc1Br)OCO2` (configuration not stated): the composite z-score in experiment [1] is 1.34 (inactive); in the experiment on XIP peptide (Xip251-270), 0.891. The z-score was -1.2 in experiment [2], -7.89 (inactive) in experiment [3], 0.498 (inactive) in experiment [4] and 0.27 (inactive) in experiment [5].
